Screening results (PubChem BioAssay)
The list is not random: actives were taken first. Their share in the collection is about 0.5%.
Tat transport = blocks Tat-dependent protein export in E. coli; E. coli MC4100 TorA-mCherry Tat export, fluorescence; inhibition, % at 10 µM; 340,000 compounds, 0.036% hits; AID 488895;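 active = mean replicate inhibition at least 50% and at least half of replicates individually reaching 50%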;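 note: exported cargo escapes ClpAP degradation while cytoplasmic cargo is degraded and loses fluorescence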
E coli growth-1 = counter-screen for AddAB inhibitors: E. coli growth inhibition. E. coli V3065 growth, OD600 absorbance, 18 h. inhibition, % at 11.9 µM. 330,000 compounds, 0.27% hits;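 active = inhibition above the campaign's mean inhibition across all tested compounds plus 3 SD, cut at about 9.9% in these data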;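 note: uninfected addAB+ strain grown without phage in ampicillin broth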
phage Ecoli inh = E. coli growth loss with phage present | inhibition, % at 11.9 µM | AID 651602 | 360,000 compounds, 0.26% hits | growth absorbance; in the data active = inhibition above about 11%
AddAB inh = less growth of phage-infected E. coli with AddAB; inhibition, % at 11.9 µM; AID 435030; E. coli expressing H. pylori AddAB, absorbance growth; 330,000 compounds, 0.29% hits; in the data active = inhibition above about 12%
E coli growth-2 = blocks Escherichia coli growth; OD600, 23 h; hits give low values; OD600 absorbance (no concentration beside the values); 330,000 compounds, 0.21% hits;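 active = OD600 absorbance below the run mean of sample wells minus 3.6 SD, in any replicate, cut at about 0.56 in these data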
AddAB conf = growth loss of T4-infected E. coli expressing H. pylori AddAB, confirmed; shares compounds with AddAB inh; E. coli V3065 expressing H. pylori AddAB, T4 phage, OD; T4 phage with gene 2 nonsense mutations; inhibition, % at 11.9 µM; 880 compounds, 64% hits;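 active = mean inhibition above a set limit taken from the earlier primary screen, cut at about 13% in these data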;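 note: higher means less bacterial growth since AddAB block lets phage replicate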
RecBCD counter = reduces growth of phage-infected RecBCD+ E. coli, AddAB inhibitor counter-screen | shares compounds with AddAB inh | 880 compounds, 73% hits | E. coli V66 + mutant T4 phage, OD growth | AID 488955 | inhibition, % at 11.9 µM;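 active = mean inhibition above the mean of solvent-only control wells plus 3 SD, cut at about 4% in these data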;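 note: optical density read after an 18 h incubation at 37 °C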
Bact viability = counter-screen: bacterial growth inhibition; 880 compounds, 35% hits; bacterial viability, absorbance (AddAB counterscreen); inhibition, % at 11.9 µM; shares compounds with AddAB inh; AID 488956; in the data active = inhibition above about 25%
RecBCD conf = confirmation: growth loss of phage-infected RecBCD+ E. coli (RecBCD inhibitor screen). shares compounds with phage Ecoli inh. E. coli V66 + T4 2- phage, growth OD. inhibition, % at 11.9 µM. 890 compounds, 45% hits. AID 651982;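 active = mean inhibition over triplicates exceeding the hit threshold derived in the original primary screen, cut at about 11% in these data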
Ecoli viability = inhibits E. coli viability, flagging RecBCD hits as nonselective; shares compounds with phage Ecoli inh; AID 651983; inhibition, % at 11.9 µM; absorbance (OD) growth; 890 compounds, 29% hits; in the data active = inhibition above about 20%;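 note: E. coli strain V66 grown with compound alone and no phage infection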
AddAB counter = growth loss of phage-infected AddAB E. coli, RecBCD counter-screen | E. coli expressing H. pylori AddAB + T4 phage, OD growth; gene 2 mutant T4, recBCD-deleted host | AID 651984 | inhibition, % at 11.9 µM | shares compounds with phage Ecoli inh | 890 compounds, 45% hits;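 active = mean inhibition above the solvent-only control wells' mean plus 3 SD, cut at about 22% in these data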;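 note: higher means less bacterial growth from phage killing when AddAB is blocked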
Of the large screens only hits and unclear results are named; the others gave an inactive call (follow-up assays come after a bar, where shown).

Cn1c(O)c(/C=N/NC(=O)c2cc3ccccc3cc2O)c2ccccc21	E coli growth-1 25, phage Ecoli inh 22, AddAB inh 23 (no result: E coli growth-2) | AddAB conf 25 | RecBCD counter 25 | Bact viability inactive | RecBCD conf 19 | Ecoli viability 23 | AddAB counter 30
COc1ccc(OC)c(NC(=O)C(=O)NN=C(C)CC(=O)Nc2ccc(Cl)cn2)c1	none (no result: Tat transport, E coli growth-1, phage Ecoli inh, AddAB inh)
CO[C@H]1/C=C/O[C@@]2(C)Oc3c(C)c(O)c4c(O)c(c(C=NN5CCN(C)CC5)c(O)c4c3C2=O)NC(=O)/C(C)=C\C=C\[C@H](C)[C@H](O)[C@@H](C)[C@@H](O)[C@@H](C)[C@H](OC(C)=O)[C@@H]1C	Tat transport 77.7, E coli growth-1 48.0, phage Ecoli inh 78.0, AddAB inh 51.6 (no result: E coli growth-2) | AddAB conf 58.7 | RecBCD counter 57.9 | Bact viability 62.1 | RecBCD conf 80.5 | Ecoli viability 88.6 | AddAB counter 102.0
CCN1/C(=C/c2ccc3cc(C)ccc3[n+]2CC)Sc2ccccc21	E coli growth-1 27.6, phage Ecoli inh 13.8, AddAB inh 25.3, E coli growth-2 0.222 | AddAB conf 45.7 | RecBCD counter 13.9 | Bact viability 30.3 | RecBCD conf inactive | Ecoli viability inactive | AddAB counter inactive
CCSc1nsc(NC(=O)Nc2cccc(F)c2)n1	E coli growth-1 25.4, phage Ecoli inh 14.7, AddAB inh 18.5 (no result: E coli growth-2) | AddAB conf 13.2 | RecBCD counter 15.8 | Bact viability inactive | RecBCD conf 16.1 | Ecoli viability inactive | AddAB counter 22.0
CC1CN(C(C)CO)C(=O)c2cc(NC(=O)NC3CCCCC3)ccc2OC1CN(C)C(=O)NC1CCCCC1 (stereo unspecified)	none (no result: Tat transport, E coli growth-1, phage Ecoli inh, AddAB inh)
COc1ccc(NC(=O)ON=Cc2ccccc2Cl)cc1	none (no result: Tat transport, E coli growth-1, phage Ecoli inh, AddAB inh)
CCOC(=O)C1C2COc3ccc(OC)cc3C2N2C(=O)c3ccc(F)cc3NC(=O)[C@@]12C (stereo partly specified)	none (no result: Tat transport, E coli growth-1, phage Ecoli inh, AddAB inh)
Oc1cccc(C(Nc2nccs2)c2ccc3cccnc3c2O)c1 (stereo unspecified)	E coli growth-1 16, phage Ecoli inh 16, AddAB inh 18 | AddAB conf 19 | RecBCD counter 17 | Bact viability inactive | RecBCD conf inactive | Ecoli viability inactive | AddAB counter inactive
COc1ccc(NC(=O)Nc2ccc(F)cc2F)c(C)c1	none
COc1ccccc1NC(=O)NNC(=O)c1cc2ccccc2cc1O	E coli growth-1 12, phage Ecoli inh 12, AddAB inh 15 | AddAB conf 14 | RecBCD counter 14 | Bact viability inactive | RecBCD conf inactive | Ecoli viability inactive | AddAB counter inactive
CN1CCN(C(c2ccc(Br)cc2)c2cc(Cl)c3cccnc3c2O)CC1 (stereo unspecified)	E coli growth-1 23.4, phage Ecoli inh 13.0, AddAB inh 22.3 (no result: E coli growth-2) | AddAB conf inactive | RecBCD counter 10.7 | Bact viability inactive | RecBCD conf inactive | Ecoli viability inactive | AddAB counter inactive
O=C1NCCOc2ccccc21	none (no result: Tat transport, E coli growth-1, AddAB inh, E coli growth-2)
CCC(=O)NC(c1cccs1)c1ccc2cccnc2c1O (stereo unspecified)	E coli growth-1 19.9, phage Ecoli inh 18.5, AddAB inh 21.2 | AddAB conf inactive | RecBCD counter 16.9 | Bact viability inactive | RecBCD conf inactive | Ecoli viability inactive | AddAB counter inactive
CCc1nnc(NS(=O)(=O)c2ccc(N=Cc3c(C)[nH]n(-c4cccc(Cl)c4)c3=O)cc2)s1	E coli growth-1 16, phage Ecoli inh 11, AddAB inh 24 | AddAB conf inactive | RecBCD counter 4.8 | Bact viability inactive | RecBCD conf inactive | Ecoli viability inactive | AddAB counter 31
COc1ccc(C=C(C(=O)N2CCCCC2C(=O)O)c2ccc(OC)c(OC)c2)cc1 (stereo unspecified)	none (no result: Tat transport, E coli growth-1, phage Ecoli inh, AddAB inh)
O=C(NC(=S)NNC(=O)c1cc2ccccc2cc1O)c1ccco1	E coli growth-1 17, phage Ecoli inh 20, AddAB inh 15 (no result: E coli growth-2) | AddAB conf 15 | RecBCD counter 24 | Bact viability inactive | RecBCD conf 14 | Ecoli viability inactive | AddAB counter inactive
CCn1cc(C(=O)O)c(=O)c2cc(F)c(N3CCN(C(=S)NC(=O)c4c(OC)cccc4OC)CC3)cc21	E coli growth-1 98.4, phage Ecoli inh 99.0, AddAB inh 98.9, E coli growth-2 0.0695 | AddAB conf 98.8 | RecBCD counter 98.9 | Bact viability 99.1 | RecBCD conf 101.7 | Ecoli viability 102.5 | AddAB counter 102.8
Cc1cc(NC(=O)c2cc(C)on2)no1	none
CC(=O)Nc1ccc(C(=O)NN=Cc2ccccc2OC(=O)c2ccc(Cl)cc2)cc1	none (no result: Tat transport, E coli growth-1, phage Ecoli inh, AddAB inh)
O=C(NNC(=O)c1cc2ccccc2cc1O)Nc1ccc(Br)cc1	E coli growth-1 11, phage Ecoli inh 15, AddAB inh 15 | AddAB conf 14 | RecBCD counter 17 | Bact viability inactive | RecBCD conf inactive | Ecoli viability inactive | AddAB counter inactive
C[C@H]1c2cccc(O)c2C(O)=C2C(=O)C3(O)C(O)=C(C(N)=O)C(=O)[C@@H](N(C)C)[C@@H]3[C@@H](O)[C@@H]21 (stereo partly specified)	Tat transport 152, E coli growth-1 97, phage Ecoli inh 101, AddAB inh 96 (no result: E coli growth-2) | AddAB conf 101 | RecBCD counter 100 | Bact viability 101 | RecBCD conf 103 | Ecoli viability 104 | AddAB counter 104
